Test results taken from ChEMBL document CHEMBL3988442, “University of Dundee, Small-Polar-MMV Screening Library” (2021).
The whole screen tested about 69,000 compounds, of which about 1,000 (1.4%) showed an effect of 50% or more. The list comes from a sample in which strong results are over-represented; it also holds similar structures and randomly drawn compounds.

System: Leishmania donovani
Assay: Leishmania intramacrophage assay
Format: functional, organism-based
Set-up: scale not given: in the data most compounds retested in dose-response had high values

NS(=O)(=O)c1cccnc1Nc1cccc(Cl)c1Cl
Percent Effect (30.3 µM, […]): 7.348%

NS(=O)(=O)c1cccnc1Nc1c(Cl)cccc1Cl
Percent Effect (30.3 µM, […]): 68.36%

NS(=O)(=O)c1cccnc1NCc1ccco1
Percent Effect (30.3 µM, […]): 37.64%

CC1Cc2ccccc2N1C(=O)Cn1nc(-c2cccs2)ccc1=O (configuration not stated)
Percent Effect (30.3 µM, […]): 31.43%

O=C1CC(c2ccc(C(=O)O)cc2)c2ncn(-c3ccccc3F)c2N1 (configuration not stated)
Percent Effect (30.3 µM, […]): 26.03%

CC(=O)Nc1nc(C(=O)NCc2ccc(N3CCCCCC3)nc2)cs1
Percent Effect (30 µM, 30.03 µM): 27.71%

CC(=O)Nc1nc(C(=O)Nc2ccc(N3CCCCC3)nc2)cs1
Percent Effect (30 µM, 30.03 µM): 56.06%

CC(=O)Nc1nc(C(=O)NCc2ccc(N3CCCC3)nc2)cs1
Percent Effect (30 µM): 7.198%

Cc1cn2c(n1)CCC(NC(=O)CCC(F)(F)F)C2 (configuration not stated)
Percent Effect (30 µM, 30.03 µM): -20.9%

COCCc1noc(CN2CCN(c3ccc(OC)cc3)C(=O)C2C)n1 (configuration not stated)
Percent Effect (30.3 µM, […]): 6.497%

CCc1nnc(CN2CCN(c3cccc(OC)c3)C(=O)C2)o1
Percent Effect (30.3 µM, […]): 85%

COc1cc(CN2CCN(c3cccc(OC)c3)C(=O)C2)cc(OC)c1
Percent Effect (30 µM, 30.03 µM): -0.5901%

CCc1ccc(CN2CCN(c3cccc(OC)c3)C(=O)C2)nc1
Percent Effect (30.3 µM, […]): 11.49%

COc1ccc(N2CCN(Cc3nc(CSC)no3)C(C)C2=O)cc1 (configuration not stated)
Percent Effect (30.3 µM, […]): -39.19%

COc1ccc(N2CCN(Cc3nc(CSC)no3)CC2=O)cc1
Percent Effect (30.3 µM, […]): 62.54%

O=C(Nc1ccccc1F)C1=NN(c2ccccc2)C(=O)CN1
Percent Effect (30 µM): -15.12%

Cc1cc(NCCc2c(C)n[nH]c2C)nc(-c2cccnc2)n1
Percent Effect (30.3 µM, […]): 4.777%

Cn1ccnc1CN(Cc1ccccn1)Cc1ccccc1Cl.O=C(O)CC(O)(CC(=O)O)C(=O)O
Percent Effect (30.3 µM, […]): 10.71%

O=C(Nc1ccc(Cl)cn1)c1cncc(C2CCNCC2)n1
Percent Effect (30.3 µM, […]): -16.97%

COc1ccccc1C(=O)N1CCN(CCc2scnc2C)CC1
Percent Effect (30.3 µM, […]): 5.837%

CCS(=O)(=O)NCC(=O)Nc1cc(CC(C)(C)C)n[nH]1
Percent Effect (30.3 µM, […]): -13.95%

Cc1cnn(C2CN(CCOc3cccc(C#N)c3)C2)c1
Percent Effect (30.3 µM, […]): 0.4339%

COc1ccc(C2CCCN2c2cnccn2)c(OC)c1 (configuration not stated)
Percent Effect (30.3 µM, […]): 20.05%

COc1ccc(C2CCCN2c2nnc(C)s2)c(OC)c1 (configuration not stated)
Percent Effect (30.3 µM, […]): 1.461%

COc1ccc(C2CCCN2c2ccnc(C)c2Cl)c(OC)c1 (configuration not stated)
Percent Effect (30.3 µM, […]): 54.95%

COCCCn1ccc(NC(=O)NCCCn2ccnc2)n1
Percent Effect (30.3 µM, […]): 2.018%

COc1ccc(C(=O)NCCCn2ccnc2)c(OC)n1
Percent Effect (30 µM, 30.03 µM): 10.91%

CCOc1ccc(CNCCCn2ccnc2)cc1Cl.Cl.Cl
Percent Effect (30.3 µM, […]): 68.16%

CCOc1ccc(CNCCCn2ccnc2)cc1Br
Percent Effect (30 µM, 30.03 µM): 80.37%

COc1cc(CNCCn2ccnc2)cc2c1OCO2.Cl
Percent Effect (30.3 µM, […]): 27.41%

CCOc1cc(CNCCCn2ccnc2)cc(Cl)c1OCC
Percent Effect (30.3 µM, […]): 81.44%

CCOc1cc(CNCCCn2ccnc2)cc(Cl)c1OC
Percent Effect (30.3 µM, […]): 37.96%

CCOc1ccc(NC(=O)N2CCC(n3cncn3)CC2)cc1Cl
Percent Effect (30.3 µM, […]): -3.205%

CCOc1ccc(CNCCCn2ccnc2)cc1OC
Percent Effect (30.3 µM, […]): 3.86%

CN(C)C(=O)COCc1nn(C)c2c1CCN(Cc1ccco1)C2.O=C(O)C(F)(F)F
Percent Effect (30.3 µM, […]): 23.44%

O=C(NCC(F)F)c1ccc(S(=O)(=O)N2CCCC(O)C2)cc1 (configuration not stated)
Percent Effect (30.3 µM, […]): 15.51%

CN(C)Cc1ccc(C(=O)N2CCCC(n3cccn3)C2)cc1 (configuration not stated)
Percent Effect (30.3 µM, […]): -1.565%

Cc1nn(C)c(N(C)C)c1CNC1CCc2c(Cl)cccc21.Cl (configuration not stated)
Percent Effect (30 µM): 34.54%

O=C([C@@H](O)Cc1ccccc1)N1CCCn2cncc2C1
Percent Effect (30.3 µM, […]): 13.9%

Cn1ccc(C(=O)Nc2nc(-c3ccc4c(c3)CCO4)cs2)cc1=O
Percent Effect (30.3 µM, […]): 32.33%

O=C(COc1ccccc1)N1C[C@@H]2COC[C@]2(COc2cccnc2)C1.O=C(O)C(F)(F)F
Percent Effect (30.3 µM, […]): 29.31%

O=C(O)C(F)(F)F.O=C(c1ccc(F)cc1)N1C[C@@H]2COC[C@]2(COc2cccnc2)C1
Percent Effect (30.3 µM, […]): 16.14%

O=C(O)C(F)(F)F.O=C(c1cc(C2CC2)on1)N1C[C@@H]2COC[C@]2(COc2cccnc2)C1
Percent Effect (30.3 µM, […]): 50.64%

CC(C)(C)c1cc(CN2C[C@H]3CC[C@@H]2CN(Cc2ccccn2)C3)n[nH]1
Percent Effect (30.3 µM, […]): 4.97%

CC(C)N(C)S(=O)(=O)N(Cc1cccs1)CC1CCCO1 (configuration not stated)
Percent Effect (30.3 µM, […]): -50.49%

CC(C)c1cc(NCc2csc(N(C)C)n2)nc(N)n1
Percent Effect (30.3 µM, […]): 41.43%

CC(C)c1nc(CNc2ccc(CNS(C)(=O)=O)cc2)cs1
Percent Effect (30.3 µM, […]): 21.12%

CC(C)c1cc(NCc2csc(C(C)C)n2)nc(N)n1
Percent Effect (30.3 µM, […]): 50.61%

Cn1cc(CN2CCCC3(CCN(C(=O)c4cnccn4)C3)C2)cn1.O=C(O)C(F)(F)F.O=C(O)C(F)(F)F (configuration not stated)
Percent Effect (30.3 µM, […]): 26.24%

Cn1cc(CN2CCC3(CCCN(Cc4ccccn4)C3)CC2)cn1
Percent Effect (30 µM, 30.03 µM): 51.96%

O=C(O)C(F)(F)F.O=C(c1ccccn1)N1CCC2(CCCN(c3nncs3)C2)C1 (configuration not stated)
Percent Effect (30.3 µM, […]): 54.23%

O=C(O)C(F)(F)F.O=C(c1ccco1)N1CCCC2(CCN(c3nncs3)C2)C1 (configuration not stated)
Percent Effect (30.3 µM, […]): 36.42%

Cc1cccc(CN2CCC3(CCCN(Cc4cnn(C)c4)C3)C2)n1.O=C(O)C(F)(F)F.O=C(O)C(F)(F)F (configuration not stated)
Percent Effect (30.3 µM, […]): 37.49%

Cc1cnc(C(=O)N2CCC3(CCCN(c4nncs4)C3)C2)cn1 (configuration not stated)
Percent Effect (30.3 µM, […]): 29.83%

Cn1cc(CN2CCCC3(CCN(C(=O)c4ccccn4)C3)C2)cn1.O=C(O)C(F)(F)F.O=C(O)C(F)(F)F.O=C(O)C(F)(F)F (configuration not stated)
Percent Effect (30.3 µM, […]): 77.43%

Cn1cc(CN2CCCC23CCN(C(=O)c2ccccn2)CC3)cn1.O=C(O)C(F)(F)F
Percent Effect (30.3 µM, […]): -2.86%

Cn1cc(CN2CCC3(CC2)CCN(Cc2ccccn2)CC3)cn1
Percent Effect (30.3 µM, […]): -5.313%

CCOc1ccc(NC(=O)N(C)Cc2cnn(C)c2)c(C)c1
Percent Effect (30.3 µM, […]): 28.5%

CC(C)N1CCO[C@H]2CN(C(=O)c3ccoc3)C[C@H]21.O=C(O)C(F)(F)F
Percent Effect (30 µM, 30.03 µM): -20.99%

Cn1cnc2c1C(COCc1cccnc1)N(Cc1ccccn1)CC2 (configuration not stated)
Percent Effect (30 µM, 30.03 µM): 6.459%

CC(C)(C)c1n[nH]c(C2CN(Cc3nnc(C4CCC4)o3)CCO2)n1 (configuration not stated)
Percent Effect (30 µM): 11.21%

CCN(C)c1ncnc2c1CCN(Cc1ccncc1)CC2.O=C(O)C(F)(F)F.O=C(O)C(F)(F)F.O=C(O)C(F)(F)F
Percent Effect (30.3 µM, […]): 31.79%

CCn1cc(CN(C)S(=O)(=O)c2ccc(Cl)cc2)cn1
Percent Effect (30 µM, 30.03 µM): 2.361%

CCn1cc(CN(C)S(=O)(=O)c2cnn(C)c2)cn1
Percent Effect (30.3 µM, […]): 50.44%

CCn1cc(CN(C)S(=O)(=O)c2ccccc2)cn1
Percent Effect (30.3 µM, […]): 11.15%

C[C@@H]1CN(Cc2ccoc2)C[C@]12CCN(CC(=O)N(C)C)C2=O.O=C(O)C(F)(F)F
Percent Effect (30.3 µM, […]): 1.993%

NC(=O)c1ccnc(N2CCCC(CO)(Cc3ccc(F)cc3)C2)c1 (configuration not stated)
Percent Effect (30.3 µM, […]): 16.75%

O=S(=O)(CCCN1CCOC(Cn2cccn2)C1)c1ccccc1 (configuration not stated)
Percent Effect (30.3 µM, […]): 8.687%

Cc1noc([C@H]2COC[C@H]3CN(C(=O)Cc4cccc(F)c4)C[C@H]32)n1
Percent Effect (30.3 µM, […]): 29.86%

Cc1noc(C)c1CN(C)C(=O)c1ccc(O)nc1
Percent Effect (30 µM): 24.33%

Cc1noc(C)c1CN(C)C(=O)c1ccc(NC2CC2)nc1
Percent Effect (30 µM, 30.03 µM): 24.65%

Cc1noc(C)c1CN(C)C(=O)c1cnc(C2CC2)nc1O
Percent Effect (30.3 µM, […]): 65.78%

O=C(CSc1ncccn1)N1C[C@H]2CC[C@@H]1CN(Cc1ccncc1)C2
Percent Effect (30 µM, 30.03 µM): 54.88%

O=C(CSc1ccncc1)N1C[C@H]2CC[C@@H]1CN(Cc1cccnc1)C2
Percent Effect (30 µM, 30.03 µM): 35.98%

CCOC(=O)N1C[C@H]2CC[C@@H]1CN(Cc1ccccc1)C2
Percent Effect (30.3 µM, […]): 27.53%

CSCC(=O)N1C[C@H]2CC[C@@H]1CN(Cc1ccccc1)C2
Percent Effect (30 µM, 30.03 µM): 50.94%

O=C(CC(F)(F)F)N1C[C@H]2CC[C@@H]1CN(Cc1ccccc1)C2
Percent Effect (30.3 µM, […]): 17.26%

O=C(CSc1ccccc1)N1C[C@H]2CC[C@@H]1CN(Cc1ccncc1)C2
Percent Effect (30.3 µM, […]): 14.29%

[O-][S+](Cc1c(F)cccc1Cl)Cc1nnnn1C1CC1 (configuration not stated)
Percent Effect (30.3 µM, […]): -31.87%

COCCC(C)NC(=O)c1cc(Br)c2c(c1)OCCO2 (configuration not stated)
Percent Effect (30 µM): 12.78%

Cc1nc(COc2cccc(C#N)c2)no1
Percent Effect (30 µM, 30.03 µM): -12.6%

Cc1n[nH]c(C2CN(CC(=O)NCCc3ccccc3C)CCO2)n1 (configuration not stated)
Percent Effect (30.3 µM, […]): -38.97%

CCCc1cncnc1N1CCC(NCc2ccncc2)CC1
Percent Effect (30.3 µM, […]): -13.54%

CCCc1cncnc1N1CCC(NCc2ccc(O)cc2)CC1
Percent Effect (30.3 µM, […]): -3.143%

CCCc1cncnc1N1CCC(NCc2cc3ccccc3[nH]2)CC1
Percent Effect (30.3 µM, […]): 84.37%

CC(=O)N1CCN(c2cc(C3CN(C(C)=O)CCO3)nc(C)n2)CC1 (configuration not stated)
Percent Effect (30.3 µM, […]): 2.386%

CC(C)c1ccc(C#N)c(N2CC(C)(C)[C@@](C)(O)C2)n1
Percent Effect (30.3 µM, […]): 3.251%

Cc1cc(C)n(CC2CN(CCOc3ccccc3C#N)CCO2)n1 (configuration not stated)
Percent Effect (30 µM): 10.79%

CCn1ncc2c1C(COC)CN(c1ncc(F)cn1)C2.O=C(O)C(F)(F)F.O=C(O)C(F)(F)F (configuration not stated)
Percent Effect (30.3 µM, […]): 50.28%

COCC1CN(c2ncc(F)cn2)Cc2cnn(C)c21.O=C(O)C(F)(F)F.O=C(O)C(F)(F)F (configuration not stated)
Percent Effect (30.3 µM, […]): 22.2%

CCn1ncc2c1C(COC)CN(Cc1ccc(F)cc1)C2.O=C(O)C(F)(F)F.O=C(O)C(F)(F)F (configuration not stated)
Percent Effect (30.3 µM, […]): -25.2%

CCOC1COC2(CCN(S(=O)(=O)c3cccc(C)c3)CC2)C1 (configuration not stated)
Percent Effect (30.3 µM, […]): 23.7%

COC1COC2(CCN(S(=O)(=O)c3ccc(F)cc3)CC2)C1 (configuration not stated)
Percent Effect (30.3 µM, […]): 5.953%

Cc1cccc(S(=O)(=O)N2CCC3(CC2)CC(N(C)C)CO3)c1 (configuration not stated)
Percent Effect (30.3 µM, […]): 50.39%

CCOC1COC2(CCN(S(=O)(=O)c3cccc(F)c3)CC2)C1 (configuration not stated)
Percent Effect (30 µM, 30.03 µM): -15.08%

CN(C)C1COC2(CCN(S(=O)(=O)c3ccc(F)cc3)CC2)C1.O=C(O)C(F)(F)F (configuration not stated)
Percent Effect (30.3 µM, […]): 52.86%

CCOC1COC2(CCN(S(=O)(=O)c3ccc(F)cc3)CC2)C1 (configuration not stated)
Percent Effect (30.3 µM, […]): 12.78%
